Experiment [1] can be described thus: NFkB reporter suppression in cystic fibrosis bronchial cells – cell-based, uHTS hits, panel, cytotoxicity readout, dose response (AID 624344). The settings on record: CF bronchial epithelial cells, PAF-induced NFkB reporter inhibition, with PAF, run 1; at 79 µM (top of the series) unless noted.
Assay in experiment [2]: as above
As to conditions: CF bronchial epithelial cells, PAF-induced NFkB reporter inhibition, with PAF, run 2; at 79 µM (top of the series) unless noted.

Take `CCOC(=O)c1[nH]c2c(c1C)C(=O)CC(c1ccco1)C2` (stereo unspecified): the results for the inhibition in experiment [1] and in experiment [2] were 40.8% and 98.7%, respectively.
In the same order, the values of `C=CCSc1nc2ccccc2n1C(=O)/C=C/c1ccc(OC)c(OC)c1` are 115% and 102%.
Taken in the same sequence, the figures for `CN1CCN(S(=O)(=O)c2ccc(Sc3nnnn3-c3ccccc3)c([N+](=O)[O-])c2)CC1` were 109% and 99.5%.
In the same order, the values of `C=CC(=O)Nc1cccc(Oc2ncnc3[nH]cc(-c4cnc5ccccc5c4)c23)c1` are 102% and 109%.
On to `CCN1CCN(Cc2ccc(NC(=O)c3ccc(C)c(NC(=O)c4ccc5n[nH]nc5c4)c3)cc2C(F)(F)F)CC1`, for which the inhibition in experiment [1] came to 101%; in experiment [2], 111%.
Taken in the same sequence, the figures for `CCOc1ccc(CCN2C(=S)N([C@@H](CC(C)C)CN3CCCC3CN3C(=S)NC[C@@H]3CC(C)C)C[C@@H]2Cc2ccc(O)cc2)cc1` (stereo partly specified) were 76.2% and 93.9%.
`O=Nc1c(O)n(Cc2c(Cl)cccc2Cl)c2ccccc12`: the inhibition is 103% in experiment [1] and 115% in experiment [2].
In the same order, the values of `Cc1ccccc1C(=O)N1CCN(c2ccc(NC(=O)c3cccc(OC(C)C)c3)cc2)CC1` are 89.1% and 86.4%.
In the same order, the values of `O=C(Nc1ccc(Oc2ccc(NC(=O)Nc3ccc([N+](=O)[O-])cc3)cc2)cc1)Nc1ccc([N+](=O)[O-])cc1` are 101% and 114%.
With `O=C(Nc1ccc(OCC(=O)N2CCOCC2)cc1)c1cncc(Br)c1`, the results for the inhibition in experiment [1] and in experiment [2] were 90.4% and 98.9%, respectively.
In the same order, the values of `COc1ccc(-c2oc3ccc(-c4ccc(OC)nc4)cc3c2C#CC2(O)CCCCC2)cc1` are 103% and 103%.
In the same order, the values of `C[C@@H]1CN([C@H](C)CO)C(=O)c2cc(NC(=O)Nc3ccc(C(F)(F)F)cc3)ccc2O[C@H]1CN(C)S(=O)(=O)c1cccs1` are 113% and 96.8%.
In the same order, the values of `COc1ccc2c(c1OC)C(=O)N1c3ccccc3C(=O)N(c3ccccc3)C21` (stereo unspecified) are 112% and 102%.
As to `Cc1ccc(Nc2nc3nonc3[nH]c2=O)cc1Cl`, the inhibition in experiment [1] came to 118%; in experiment [2], 104%.
In the same order, the values of `C=CC[C@]12CC=CC(=O)[C@@]1(O)O[C@H](c1ccc(OC)c(OC)c1)[C@H]2C` are 110% and 87.5%.
Taken in the same sequence, the figures for `C=C1C(=O)OC2CC1C(O)CC(C)=CCCC(C)=CC(O)CC2C` (stereo unspecified) were 103% and 110%.
Taken in the same sequence, the figures for `CN(CCC#N)C(=O)COC(=O)c1ccccc1C(=O)c1ccc(Cl)c([N+](=O)[O-])c1` were 96.7% and 105%.
As for `COCCN1Cc2cccc(C(=O)Nc3cccc(-c4nc5ccccc5[nH]4)c3)c2C1=O`, the inhibition in experiment [1] worked out at 95.8%; in experiment [2], 114%.
As for `CC(=C/c1ccccc1)/C=N/n1c(-c2ccncc2)n[nH]c1=S`, the results for the inhibition in experiment [1] and in experiment [2] were 110% and 103%, respectively.
In the same order, the values of `O=C(O)/C=C/c1ccc2c(-c3ccccc3)onc2c1` are 113% and 105%.
Take `COc1ccccc1Cn1c(=O)c2ccccc2n2c(Sc3ncnc4sccc34)nnc12`: the inhibition stood at 101% in experiment [1] and 113% in experiment [2].
Taken in the same sequence, the figures for `CC(=O)c1cccc(NC(=O)COC(=O)c2ccc(S(C)(=O)=O)c([N+](=O)[O-])c2)c1` were 92.5% and 93.4%.
In the same order, the values of `O=C(Oc1cc2oc(=O)cc(-c3ccccc3)c2cc1Cl)C1CCCCC1` are 113% and 105%.
`O=S1(=O)CCC(NC(=S)SCCOc2ccccc2)C1` (stereo unspecified): the inhibition in experiment [1] worked out at 99.3%; in experiment [2], 108%.
In the same order, the values of `O=C(N/N=C/c1ccccc1Cl)c1[nH]c2ccc(Br)cc2c1-c1ccccc1` are 105% and 109%.
Taken in the same sequence, the figures for `Nc1ncc([N+](=O)[O-])c(N2CCCCCC2)n1` were 115% and 104%.
In the same order, the values of `CC(C)(C)S(=O)N1Cc2cc(C(=O)NCC(F)(F)F)nc(-c3cccc(-c4cccc(F)c4)c3)c2[C@@H]1CCO` (stereo partly specified) are 110% and 103%.
`Brc1cccc(CSc2nnc(-c3ccncc3)o2)c1`: the inhibition in experiment [1] is 105%; in experiment [2] it was 99%.
In the same order, the values of `CCOC(=O)c1c(C)c2c(=O)[nH]cnc2n1-c1ccccc1` are 110% and 104%.
In the same order, the values of `C=C1C(=O)O[C@@H]2[C@H]3O[C@]3(C)CC/C=C(\C)CC[C@@H]12` are 101% and 99.4%.
Taken in the same sequence, the figures for `Nc1nccc(SCc2ccc(Cl)cc2Cl)n1` were 72.7% and 74.1%.
As to `CCOc1ccc(C(C(=O)NCC2CCCO2)N(Cc2cccs2)C(=O)c2snc(C(N)=O)c2N)cc1` (stereo unspecified), the inhibition in experiment [1] came to 99.5%; in experiment [2], 92.5%.
In the same order, the values of `COc1cc2c(c(OC)c1OC)-c1ccc(SC)c(=O)cc1C(NC(=O)C(F)(F)F)CC2` (stereo unspecified) are 72.8% and 79%.
Consider `Clc1ccc(-c2csc3ncnc(N4CCc5ccccc5C4)c23)cc1`, for which the inhibition was found to be 103% in experiment [1] and 112% in experiment [2].
For `COCCCN=C1NN=C(c2cc(C)n(Cc3ccccc3Cl)c2C)CS1`, the inhibition in experiment [1] came to 88.6%; in experiment [2], 106%.
`CC1=C(C(=O)OCc2ccc3c(c2)OCO3)C(c2ccc(O)c([N+](=O)[O-])c2)NC(=O)N1` (stereo unspecified): the results for the inhibition in experiment [1] and in experiment [2] were 94.5% and 89%, respectively.
Taken in the same sequence, the figures for `CN(C)CCCN(C(=O)CCSc1ccccc1)c1nc2cc3c(cc2s1)OCO3` were 106% and 116%.
Taken in the same sequence, the figures for `Cc1ccccc1C(=O)N1CCN(c2ccc(NC(=O)CSc3ccc(Cl)cc3)cc2)CC1` were 77.6% and 71.9%.
In the same order, the values of `COc1ccc2cc3c(N)nn(C(=O)Cc4ccccc4OC)c3nc2c1` are 106% and 100%.
Consider `CC(=O)Nc1nc(C)c(-c2csc(Nc3cccc(C(C)=O)c3)n2)s1`, for which the inhibition in experiment [1] is 105%; in experiment [2], 101%.
Taken in the same sequence, the figures for `Cc1ccc(NC(=O)c2ccccc2NS(=O)(=O)c2ccc(Cl)s2)cc1S(=O)(=O)N1CCOCC1` were 111% and 95.3%.
Taken in the same sequence, the figures for `CNC(=O)COC(=O)c1ccccc1C(=O)c1ccc(Cl)c([N+](=O)[O-])c1` were 103% and 102%.
With `COc1cccc(-c2ccc3ncnc(NCc4ccc5c(c4)OCO5)c3c2)c1`, the inhibition in experiment [1] is 97.6%; in experiment [2], 113%.

(Values after PubChem BioAssay.)
